About 83,000 compounds went through this panel and 20% of them were active in at least one assay; those are over-represented in the sample as a whole.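 Single-dose data. Exposure time 48 hours. Values below 10 considered active.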 A number with no mark means an inactive call. Activity calls are given as the source filed them.
tested on: SF-295 CNS; assay: NCI-60 one-dose screen, 48 h (100 = growth as untreated, 0 = no growth, -100 = all killed); conditions: 10 µM unless noted

SMILES | growth
COc1ccc2c(c1)c(/C=N/Nc1ccc3ccccc3n1)cn2C | -60.4% (active)
Cc1ccc(S(=O)(=O)c2nc(S(=O)(=O)c3ccc(C)cc3)c(N3CCN(C)CC3)s2)cc1 | 102%
COc1cc2c(c(OC)c1OC)C(=O)CC(c1cccc(NC(=O)c3cc(NC(=O)[C@H](C)N)ccc3Cl)c1)O2 (some centres undefined) | 110%
Cc1ccc(C(=O)C(c2c[nH]c3ccccc23)c2c[nH]c3ccccc23)cc1 | 81.9%

tested on: SF-539 CNS; assay: as above; conditions: 10 µM unless noted

SMILES | growth
O=C(c1ccccc1)c1ccc2nc(-c3ccc(F)cc3)[nH]c2c1 | 50.6%
CC1(C)CC[C@]2(C(=O)O)CC[C@]3(C)C(=CCC4[C@@]5(C)C[C@@H](O)[C@@H]6OC(c7ccc(F)cc7)OC[C@@]6(C)C5CC[C@]43C)C2C1 (some centres undefined) | 50.8%
N/C(=N\c1nc2ccccc2s1)NC(=O)Nc1ccc(Cl)cc1Cl | -78.2% (active)
CCCCSc1nc(Nc2ccc(S(N)(=O)=O)cc2)c(C#N)c(-c2cc(OC)c(OC)c(OC)c2)n1 | 38.1%
O=C(COc1ccc2c(c1)CCCC(=O)N2)NCc1ccccc1 | 87.3%
Nc1nc(-c2ccccc2)c(N=Nc2ccc([N+](=O)[O-])cc2Cl)s1 | 96.5%
CC1(C)CC[C@]2(C(=O)O)CC[C@]3(C)C(=CCC4[C@@]5(C)C[C@@H](O)[C@@H]6OC(c7cccc(Br)c7)OC[C@@]6(C)C5CC[C@]43C)C2C1 (some centres undefined) | 54.6%
C#CCOc1ccc(/C=N/Nc2nc(-c3cc4cc(OC)ccc4oc3=O)cs2)cc1OC | 28.2%
N#Cc1c(NCc2ccccc2)n[nH]c1Nc1ccccc1 | 75.9%
COc1cc2oc(-c3cccc(C(=O)Nc4ccc(Cl)cc4)c3)cc(=O)c2c(OCC(=O)N[C@@H](Cc2ccccc2)C(=O)O)c1OC | 99.3%
Cn1cc(-c2cc3nc(-c4c[nH]c5ccc(Cl)cc45)cc(N)n3n2)c2ccccc21 | -87.9% (active)
C#C[C@]1(O)CC[C@H]2[C@@H]3CC=C4c5sc(-c6ccc([N+](=O)[O-])cc6)nc5CC[C@]4(C)[C@H]3CC[C@@]21C | -49% (active)
O=C(CSc1nc2ccccc2c(=O)[nH]1)NCCN1CCCCC1 | 91%
C#CCOc1cc(N(CC)CC)ccc1C(C(=O)NC(C)(C)C)N(C(=O)C1CCc2cc(F)ccc2O1)c1ccc(F)c(Cl)c1 (centres undefined) | 77.9%
O=c1oc2ccccc2cc1-c1csc(N2N=C(c3ccccc3)CC2c2ccc(N3CCOCC3)cc2)n1 (centres undefined) | 100%
Cn1cc(-c2cc(N)n3nc(-c4cn(C)c5ncccc45)cc3n2)c2cccnc21 | 84.2%
COc1ccc(-c2ccnc(SCc3cc4cc(OC)ccc4[nH]c3=O)n2)cc1 | 20.5%
CCOc1ccc(-c2c(C#N)c(-c3ccc(Cl)cc3)nc3n[nH]c(-c4ccc(Cl)cc4)c23)cc1OC | 62.6%
CN(C)c1ccnc(NCCCSC(c2ccccc2)(c2ccccc2)c2ccccc2)c1 | 41.6%
O=C(Cn1c(/C=C/c2ccccc2)nc2ccccc2c1=O)Nc1ccccc1 | 70.2%
O=C(O)c1cccc(-c2ccc(/C=N/NC(=O)c3[nH]c4ccc(Br)cc4c3-c3ccccc3)s2)c1 | 16.1%
C#CCOc1cc(N(CC)CC)ccc1C(C(=O)NC(C)(C)C)N(C(=O)C1CCc2cc(F)ccc2O1)c1cc(C)cc(C)c1 (centres undefined) | 53.5%
COc1cc2c(c(OC)c1OC)C(=O)CC(c1cccc(NC(=O)c3cc(NC(=O)[C@@H](N)CO)ccc3C)c1)O2 (some centres undefined) | 99.7%
C#CCOc1ccc(/C=N/Nc2nc(-c3ccc(F)cc3)cs2)cc1OC | 70.6%
Cc1cc2c(cc1Cl)C(=O)/C(=C/c1ccc(F)cc1)O2 | 85.9%
Cn1cc(-c2cc3nc(-c4cn(C)c5ncccc45)cc(N)n3n2)c2cc(Cl)ccc21 | -98.5% (active)
COc1ccc2[nH]cc(-c3cc(N)n4nc(-c5cn(C)c6ccccc56)cc4n3)c2c1 | -82% (active)
COc1ccc(Cc2nn(CC(=O)N/N=C/c3ccc(F)cc3)c(=O)c3c(C)noc23)cc1 | 57.1%
Cc1ccc(NCC(=O)Cn2cc(COc3ccc(C=Nc4cnc5ccccc5c4)cc3)nn2)cc1 | 104%
Cc1cccc(NC(=O)CN2CCN(c3ncnc4c3cnn4-c3ccccc3)CC2)c1 | 102%

Reference: PubChem BioAssay (NCI)
